# Assay results taken from PubChem BioAssay AID686978 (National Center for Advancing Translational Sciences (NCATS), 2013).
# Screen size: about 420,000 compounds; about 64,000 (15%) were called active. About 27% were inconclusive and are not listed. The call rests on the fitted dose curve; in most records, active means well fitted inhibition curve with a large enough effect; inconclusive means small, poorly fitted or top-dose-only effect; inactive means flat fitted curve, though single readings scatter. These entries were drawn from the full list.
# Assay: qHTS for Inhibitors of human tyrosyl-DNA phosphodiesterase 1 (TDP1): qHTS in cells in absence of CPT; further: nearly all actives have a fitted effect of over 55% in size
# Details: DT40 Tdp1-/- hTDP1 cells, no CPT, ATP luminescence, 48 h; activity change, negative = growth inhibition: at 46.2 µM (top of the series)
# In short: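 Readout: luminescence from CellTiter-Glo after 30 min in the dark at RT. Cells: DT40 Tdp1-/- with stable hTDP1, 400/well. Exposure: compounds alone, ≥48 hr, 37 °C.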
# On the % scale 0 is the no-effect control and ±100 the full control effect; potency means the concentration at half of the fitted maximal effect.
SMILES,"activity change, negative = growth inhibition",Potency
CCCCC(c1nnnn1CS(=O)(=O)c1ccc(C)cc1)N1CCC(C(N)=O)CC1 (stereo not given),-20.1% (inactive),
O=C(CN1CCN(C(=O)c2ccco2)CC1)Nc1ccc2c(c1)OCO2,4.43% (inactive),
CCOc1ccccc1C(=O)NCCCn1ccnc1,-10.6% (inactive),
Cc1nnc(SCC(=O)N2CCN(c3ccccc3)CC2)n1-c1ccccc1,-7.19% (inactive),
Cn1nccc1C(=O)NC1CCCc2c1cnn2-c1ccc(F)cc1F (stereo not given),,1.64 µM (active)
CC(NC(=O)COC(=O)Cn1cc(C(F)(F)F)ccc1=O)c1ccccc1 (stereo not given),3.95% (inactive),
COCc1c(C(=O)NC2CCCCC2)cnn1-c1nccc(-c2ccccc2OC)n1,-2.16% (inactive),
CCNC(=S)NCC,15.3% (inactive),
CC(CCc1ccccc1)NC(=O)c1ccc(Br)o1 (stereo not given),-26.8% (inactive),
N#CC1=C(N)Oc2c(sc3ccccc23)C1c1ccco1 (stereo not given),,5.17 µM (active)
COc1ccc(Br)cc1CN(C)CC(=O)Nc1cc([N+](=O)[O-])ccc1OC,,16.4 µM (active)
COc1ccc(C)cc1S(=O)(=O)NCCc1ccccc1,-19.9% (inactive),
O=C1c2cccc3cccc(c23)N1CN1CCN(c2ccccn2)CC1,4.31% (inactive),
CCC(=O)N1CCc2cc(Br)c(S(=O)(=O)NCCN3CCCCC3CC)cc21 (stereo not given),6.25% (inactive),
COc1cccc(CNC(=O)C2CCC(CNS(=O)(=O)c3cccs3)CC2)c1 (stereo not given),-28% (inactive),
COc1cc(CC(=O)N2CCC(n3nccc3NC(=O)C3CC3)CC2)cc(OC)c1OC,1.12% (inactive),
COc1ccccc1/C=C/C(=O)OCC(=O)NC1CCCCCC1,1.73% (inactive),
CN(C)c1ccc(/C=C/C=C/c2ccnc3ccccc23)cc1,,2 µM (active)
COc1ccc(CC(=O)n2nc(-c3cccnc3)nc2N)cc1,1.94% (inactive),
O=C(CNC(=O)c1ccccc1)NCC(=O)OCc1ccc(Cl)cc1,-13.1% (inactive),
CSCCC(NC(=O)COc1ccccc1)C(=O)OCc1ccc(Cl)cc1 (stereo not given),-13.5% (inactive),
COc1ccc(-c2nc(CN3CCC(C(=O)NCc4ccccc4)CC3)c(C)o2)cc1OC,-0.259% (inactive),
CCOC(=O)c1ccc[n+](CC(=O)Nc2ccccc2OC(F)F)c1,1.71% (inactive),
S=C(NC1CCCCC1)NN1CCOCC1,11.9% (inactive),
Cc1ccccc1N1CCN(C(=O)c2cccnc2)CC1,-19.2% (inactive),
CN(CC(=O)Nc1ccc(F)cc1)CC(=O)N1CCCCC1,-14.5% (inactive),
CCC(c1nnnn1Cc1ccco1)N(Cc1cc2cc(OC)ccc2[nH]c1=O)C1CCCCC1 (stereo not given),,23.1 µM (active)

SMILES,"activity change, negative = growth inhibition",Potency
CCCOC(=O)c1cc2ccccc2oc1=O,-15.6% (inactive),
Cc1ccc(N(C(=O)c2ccc(CN3CCOCC3)o2)C(C(=O)NCCC(C)C)c2cccs2)c(C)c1 (stereo not given),4.05% (inactive),
Cn1c(CC(=O)Nc2ccc(F)cc2)nnc1SCC(=O)NC1CCCCC1,10.3% (inactive),
Cc1ccc(CN(CC(=O)NC2CCCCC2)C(=O)c2csnn2)cc1,-12% (inactive),
CCCCN1CC(COCc2ccccc2)OCCS1(=O)=O (stereo not given),-27.9% (inactive),
Cc1ccc(OCc2cc(C(=O)N(C)CCc3ccccc3)no2)cc1C,-19% (inactive),
Cc1cc2nn(-c3ccc(Cl)cc3)nc2cc1NC(=O)C(C)C,-7.99% (inactive),
COc1ccc(-c2[nH]ncc2CN(C)Cc2cccnc2)c(F)c1,-19.9% (inactive),
CC(=O)OC[C@@H]1CN(Cc2ccccc2)C[C@H](n2cnc3c(NCc4ccco4)ncnc32)O1,-11.8% (inactive),
O=C(NCCc1c[nH]c2ccc(Cl)cc12)c1ccc([N+](=O)[O-])cc1,-7.74% (inactive),
c1csc(CN2CCN(Cc3cccs3)C2c2cccs2)c1,9.91% (inactive),
COc1ccc(-n2ncc3c2CC(C)(C)CC3NC(=O)CCc2c(C)nn(C)c2C)cc1 (stereo not given),-3.17% (inactive),
CCC(C)C(=O)Nc1ccccc1N1CCN(c2ccc(F)cc2)CC1 (stereo not given),,20.6 µM (active)
CC1CCCCN1CCCNc1ccc(C(CC(N)=O)NC(=O)c2ccccc2)cc1[N+](=O)[O-] (stereo not given),1.22% (inactive),
CSc1ccc(CNC(=O)C2(C)CCCN2C)cc1 (stereo not given),-20.4% (inactive),
COc1ccc(OCC(=O)NNC(=O)C2CCC2)cc1,-5.78% (inactive),
CC(C)c1nc(SCC(=O)Nc2cccc(C(=O)O)c2)c2c3c(sc2n1)CCCC3,-3.16% (inactive),
COc1ccc(Nc2cc(C)nc(-n3nc(C)cc3C)n2)cc1,,0.184 µM (active)
CCn1c(CC(=O)Nc2ccccc2C)nnc1SCC(=O)NC1=NCCS1,-27% (inactive),
O=C(c1cnccn1)N1CCC2(CCCN(Cc3ccccc3)C2)CC1,-1.1% (inactive),
C/C(N)=C(/C#N)C(=O)COC(=O)CNS(=O)(=O)c1ccc(C)cc1,-4.68% (inactive),
COc1ccc(C2CC(c3ccc(C)cc3)Nc3nc(N)nn32)cc1 (stereo not given),-6.23% (inactive),
CCN(CC)CCCN=C(N)N,2.6% (inactive),
COc1ccccc1C1C(C(=O)N2CCCCC2)=C(C)Nc2nc3ccccc3n21 (stereo not given),2.64% (inactive),
Cn1nnnc1SCC(=O)Nc1ccccc1C(=O)NC1CC1,9.22% (inactive),
CCS(=O)(=O)N1CCCC(C(=O)NCc2ccc(C)cc2)C1 (stereo not given),-1.29% (inactive),
CCOC(=O)N1CCN(C(=O)Cc2ccc(-n3c(=S)[nH]c4ccccc4c3=O)cc2)CC1,-15.2% (inactive),

SMILES,"activity change, negative = growth inhibition",Potency
COC(=O)c1ccc2c(=O)n(CC3CCCO3)c(=S)[nH]c2c1 (stereo not given),-7.54% (inactive),
CC(C#N)OC(=O)c1cccnc1SCC(=O)Nc1ccc2c(c1)OCO2 (stereo not given),-14.2% (inactive),
COc1cc(C(=O)N2CCN(S(=O)(=O)c3ccc(C(C)C)cc3)CC2)ccc1OCC(=O)N1CCOCC1,18.5% (inactive),
CCCCCCCCCCCCN1C(=O)CSC1c1cccnc1 (stereo not given),,16.4 µM (active)
CC(C)(C)OC(=O)N1CCN(C(=O)c2[nH]c(C(F)(F)F)nc2-c2ccccc2)CC1,-12.2% (inactive),
COC(=O)c1ccc(COC(=O)CNC(=O)c2cccc(OC)c2)o1,17.8% (inactive),
O=C(N/N=C/c1ccc([N+](=O)[O-])o1)c1cn(-c2ccccc2)nc1-c1ccc(F)cc1,,5.8 µM (active)
CC1CCCCC12NC(=O)N(CC(=O)N1CCN(c3ccccc3)CC1)C2=O (stereo not given),-0.12% (inactive),
CN(C(=O)CCN1C(=O)/C(=C/c2ccccc2F)SC1=S)C1CCS(=O)(=O)C1 (stereo not given),,23.1 µM (active)
Cc1ccc(C)c(N2CCN(C(=O)CCCCCn3c(=S)[nH]c4ccc(N5CCOCC5)cc4c3=O)CC2)c1,,2.91 µM (active)
COc1ccccc1CNc1ncncc1-c1cccnc1,-3.33% (inactive),
C[C@@H](NC(=O)OC(C)(C)C)c1nnc(S(=O)(=O)Cc2ccccc2)o1,,1.03 µM (active)
O=C(Nc1nnc(Cc2ccc(Cl)cc2)s1)c1ccncc1,-9.95% (inactive),
COC(=O)[C@@H](Cc1ccccc1)NC(=O)NCCc1ccccc1,-19.1% (inactive),
O=C(O)C1=C/C(=C/C=[N+]2c3cc(O)c(O[C@H]4OC(CO)[C@@H](O)[C@@H](O)[C@@H]4O)cc3C[C@@H]2C(=O)[O-])C[C@H](C(=O)O)N1 (stereo not given in full),-27.2% (inactive),
COc1ccccc1C1=Nc2cccc3cccc(c23)N1,,5.17 µM (active)
CCOc1ccc(NC(=O)[C@H](C)NC(=O)C2CC(=O)N(c3ccc(OC)cc3)C2)cc1 (stereo not given in full),33.1% (inactive),
O=C(Oc1ccccc1)c1ccc2nccnc2c1,2.88% (inactive),
CC(=O)c1cccc(NC(=O)N2CCCC2C(=O)NCCC(C)C)c1 (stereo not given),-8.59% (inactive),
Cc1ccc(CNCc2ccc3c(c2)OCO3)c(C)c1,-5.58% (inactive),
CCN(CC)CC(=O)Nc1nn(-c2ccccc2)nc1C(N)=O,1.58% (inactive),
CC(OC(=O)CNC(=O)c1ccco1)C(=O)Nc1ccc(Cl)cn1 (stereo not given),-3.04% (inactive),
Cc1c(C(=O)NCCN(C)C)oc2ccc(S(=O)(=O)N3CCCC3)cc12,-8.67% (inactive),
Cc1cc2c(cc1S(=O)(=O)NCc1ccc(Cl)cc1)OCC(=O)N2,2.83% (inactive),
COc1ccc2c(c1)CCCO[C@]21O[C@H](CCO)C[C@H](O)[C@H]1O,-4.91% (inactive),
COc1ccccc1C(=O)COC(=O)COc1ccc(C#N)cc1,5.36% (inactive),
CCNC(=O)COc1cc(C)c(Br)c(C)c1,1.43% (inactive),

SMILES,"activity change, negative = growth inhibition",Potency
O=C(Nc1cccc(-c2cccc(Cl)c2)c1)C1CCN(C2CCC2)CC1,,23.1 µM (active)
COc1cc(C(=O)Nc2ccc(OCc3cc(=O)n4ccc(C)cc4n3)cc2)cc(OC)c1OC,-9.6% (inactive),
CCCCOc1ccc(CSC(=N)N)cc1[N+](=O)[O-],,11.6 µM (active)
COc1cc(Cl)cc(C2NC(=O)NC(C)=C2C(=O)NCc2ccccc2)c1O (stereo not given),-1.85% (inactive),
Cc1nn(CC(=O)Nc2ccc3c(c2)OCO3)c(C)c1[N+](=O)[O-],-10.4% (inactive),
O=C1CCCN1C(=O)COc1ccc([N+](=O)[O-])cc1,-7.57% (inactive),
Cn1ncc(Br)c1C(=O)NC1CCCC1,-4.22% (inactive),
CCCOc1cc(C)c(S(=O)(=O)n2nnc3ccccc32)cc1C,-14.5% (inactive),
COc1ccc2c(c1)C(=C(C#N)C#N)C(=O)N2CCc1ccccc1,,14.6 µM (active)
C[N+](C)(C)CCNC(=O)c1c[nH]c2ccccc12,-19.4% (inactive),
Fc1ccc(COc2ccc(-c3nnco3)cc2)cc1,-10.2% (inactive),
Cc1ccc(C(=O)N/C(=C\c2cn(S(=O)(=O)N(C)C)c3ccccc23)C(=O)N2CCCC2)cc1,-14.7% (inactive),
Cc1ccc(-c2nnc(SCC(=O)N/N=C/c3cccs3)n2-c2ccc(C)cc2)cc1,,14.6 µM (active)
Cc1ccc(CNC(=O)C2CCCN2S(=O)(=O)c2ccc3c(c2)C(C)(C)C(=O)N3C)cc1 (stereo not given),-20.1% (inactive),
CC12C(=O)N(n3cnnc3)C(=O)C1C1C=CC2C1 (stereo not given),1.03% (inactive),
COCCNC(=O)C1CCCN(Cc2ccccc2Cl)CC1 (stereo not given),-3.91% (inactive),
CC(=O)N/C(=C/c1ccc(Cl)cc1)C(=O)NCCc1c[nH]c2ccccc12,-27.7% (inactive),
O=C(CSc1nnc2n1CCCN2)c1ccccc1,17.1% (inactive),
CCc1nc2ccc(C(=O)Nc3cccc(OC)c3)cn2c1N(CCC(C)C)CCN(C)C,-99.5% (inactive),
Cc1cccn2c(=O)c3cc(C(=O)NCCN4CCOCC4)c(=N)n(Cc4cccnc4)c3nc12,,8.2 µM (active)
COC(=O)c1ccc2nc(-c3ccc(OC)c(OC)c3)c(Cc3ccccc3)n2c1,,20.6 µM (active)
O=C(COC(=O)c1cc(-c2cccs2)nn1-c1ccccc1)Nc1cc([N+](=O)[O-])ccc1Cl,-10.1% (inactive),
COc1ccc(/C=C/C(=O)Nc2ccc(C34CC5CC(CC(O)(C5)C3)C4)cc2)cc1OC,,1.3 µM (active)
CN(C(=O)CCNC(=O)Cn1ccc2ccccc2c1=O)c1ccc(Br)cc1,3.44% (inactive),
